In PubChem BioAssay (NCI) one finds growth data, which are given here for seven molecules.

Among the test systems are NCI-H23 lung; NCI-H226 lung; NCI-H322M lung; HOP-62 NSCLC; NCI-H460 lung; HOP-92 NSCLC; NCI-H522 lung; A549/ATCC NSCLC; 786-0 renal; COLO 205 colon; DU-145 prostate; K-562 leukemia; MALME-3M melanoma; MDA-MB-231 breast; RXF 393 renal; SF-268 CNS; SF-295 CNS; SF-539 CNS; UACC-257 melanoma; M14 melanoma.
What all share (assay): NCI-60 one-dose screen, 48 h (100 = growth as untreated, 0 = no growth, -100 = all killed)
Common to all, as to conditions: 10 µM unless noted

Compounds without any hit were thinned out: in the full panel of roughly 83,000, 20% have a hit.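 Testing used 96-well plates and a 48-hour single-concentration exposure. Example: -40 means 40% of the starting cells died.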 Unmarked numbers belong to inactive results. Activity calls are given as the source filed them. Rule for the calls: active = growth percent below 10; inactive = the rest.

As for `CC(C)Sc1nc(NCCc2c[nH]c3ccccc23)c(C#N)c(-c2ccccc2)n1`, the growth was 17.9% with NCI-H23 lung; 33.8% with NCI-H226 lung; 85.4% in the experiment with NCI-H322M lung; 31.9% with HOP-62 NSCLC; 6.33% (active) with NCI-H460 lung; 4.4% (active) in the experiment with HOP-92 NSCLC. The growth in the experiment with NCI-H522 lung was 25.4%; in the experiment with A549/ATCC NSCLC it was 39.6%; with 786-0 renal, 1.53% (active); with COLO 205 colon it was 11.9%; in the experiment on DU-145 prostate, 42.5%; in the experiment with K-562 leukemia, 8.87% (active). The growth in the experiment with MALME-3M melanoma is 55.8%; with MDA-MB-231 breast it was -17.3% (active); in the experiment with RXF 393 renal it was -27.6% (active); in the experiment on SF-268 CNS, 45%; with SF-295 CNS, -14.3% (active); with SF-539 CNS, 40.8%. For the same molecule, the values for the growth in the experiment on UACC-257 melanoma and with M14 melanoma were 86.4% and 42.7%, respectively.

`COc1cc(-c2nc3cc(Cl)c(Cl)cc3[nH]2)ccc1OCc1nnc(-c2cccs2)o1`: the growth with NCI-H23 lung was 47.4%; in the experiment on NCI-H226 lung it was 54.7%; in the experiment with NCI-H322M lung, 75.3%; in the experiment with HOP-62 NSCLC, 77.8%; with NCI-H460 lung, 38.8%; in the experiment on HOP-92 NSCLC, 69%. Besides, the growth in the experiment with NCI-H522 lung is 51.8%; in the experiment on A549/ATCC NSCLC, 11.7%; in the experiment with 786-0 renal, 85.8%; with COLO 205 colon it was 81.9%; in the experiment on DU-145 prostate, 34.7%; with K-562 leukemia, 54%. The growth with MALME-3M melanoma is 18.1%; in the experiment on MDA-MB-231 breast, 17.9%; in the experiment on RXF 393 renal it was -2.12% (active); with SF-268 CNS it was 68.5%; in the experiment on SF-295 CNS it was 31.9%; in the experiment with SF-539 CNS it was 104%. In addition, the growth in the experiment on UACC-257 melanoma is 61.2%; in the experiment on M14 melanoma, 41.8%.

Take `CCCSc1nc(NCCc2c[nH]c3ccccc23)c(C#N)c(-c2ccc(OC)cc2)n1`: the growth in the experiment on NCI-H23 lung was 73.7%; in the experiment on NCI-H226 lung it was 50.7%; in the experiment on NCI-H322M lung, 89%; in the experiment on HOP-62 NSCLC it was 64.5%; with NCI-H460 lung, 19%; in the experiment with HOP-92 NSCLC it was 64.7%. Further, the growth in the experiment with NCI-H522 lung is 43.8%; in the experiment on A549/ATCC NSCLC, 53.3%; with 786-0 renal, 31.9%; with COLO 205 colon, 61.3%; in the experiment on DU-145 prostate, 62.2%; in the experiment on K-562 leukemia it was 23.5%. Moreover, the growth in the experiment on MALME-3M melanoma is 83.1%; in the experiment with MDA-MB-231 breast, 41.2%; in the experiment with RXF 393 renal it was -17.3% (active); in the experiment on SF-268 CNS, 57.4%; with SF-295 CNS it was 29.7%; in the experiment on SF-539 CNS it was 50.6%. Further, the figures for the growth with UACC-257 melanoma and in the experiment with M14 melanoma were 89.8% and 63.5%, respectively.

As for `Nc1cccc(SCc2cc3ccccc3[nH]c2=O)c1`, the growth with NCI-H23 lung is 73.5%; in the experiment on NCI-H226 lung it was 69.8%; in the experiment on NCI-H322M lung, 73.3%; in the experiment on HOP-62 NSCLC it was 42.7%; in the experiment with NCI-H460 lung, 20%; with HOP-92 NSCLC, 74.6%. Besides, the growth in the experiment on NCI-H522 lung is 43.6%; in the experiment with A549/ATCC NSCLC, 33.2%; in the experiment on 786-0 renal, 47.3%; in the experiment with COLO 205 colon, 29%; in the experiment on DU-145 prostate, 58.7%; with K-562 leukemia, 9.64% (active). The growth is 72% in the experiment with MALME-3M melanoma; 57.2% in the experiment on MDA-MB-231 breast; 81.5% with RXF 393 renal; 47.7% in the experiment with SF-268 CNS; 19.3% in the experiment on SF-295 CNS; 59.9% with SF-539 CNS. In addition, the results for the growth in the experiment on UACC-257 melanoma and in the experiment with M14 melanoma were 48.5% and 20.5%, respectively.

On to `CCCSc1nc(NCCc2c[nH]c3ccccc23)c(C#N)c(-c2ccc(F)cc2)n1`, for which the growth was 80.6% in the experiment on NCI-H23 lung; 32.5% in the experiment on NCI-H226 lung; 82.9% with NCI-H322M lung; 40.4% in the experiment with HOP-62 NSCLC; 14.1% in the experiment on NCI-H460 lung; 52.1% with HOP-92 NSCLC. Also, the growth in the experiment with NCI-H522 lung was 61.3%; with A549/ATCC NSCLC, 58.6%; with 786-0 renal it was 62.4%; with COLO 205 colon, 44%; in the experiment with DU-145 prostate, 63.7%; in the experiment with K-562 leukemia it was 27.7%. Also, the growth is 75.4% in the experiment on MALME-3M melanoma; 29.2% with MDA-MB-231 breast; 24.8% in the experiment with RXF 393 renal; 53.8% in the experiment with SF-268 CNS; 41.2% in the experiment with SF-295 CNS; 44.7% with SF-539 CNS. Further, the results for the growth with UACC-257 melanoma and in the experiment with M14 melanoma were 74.6% and 75.5%, respectively.

`O=C(/C=C/c1ccc(O)c(O)c1)NC1CCOC1O` (stereo not given): the growth is 104% in the experiment with NCI-H23 lung; 120% in the experiment on NCI-H226 lung; 105% in the experiment with NCI-H322M lung; 101% with HOP-62 NSCLC; 116% in the experiment on NCI-H460 lung; 91.5% in the experiment on HOP-92 NSCLC. Moreover, the growth with NCI-H522 lung is 75.6%; in the experiment with A549/ATCC NSCLC, 99.4%; with 786-0 renal, 97.2%; with COLO 205 colon it was 105%; in the experiment on DU-145 prostate, 108%; with K-562 leukemia, 88.3%. In addition, the growth in the experiment with MALME-3M melanoma was 103%; with MDA-MB-231 breast, 99.1%; in the experiment on RXF 393 renal, 125%; in the experiment with SF-268 CNS it was 99.6%; with SF-295 CNS it was 101%; with SF-539 CNS it was 95.7%. Also, the growth was 102% in the experiment with UACC-257 melanoma and 108% with M14 melanoma.

Consider `CN1C(=O)/C(=C/c2ccc(C(=O)Nc3ncc(Cc4ccc(Cl)cc4Cl)s3)cc2)SC1=S`, for which the growth in the experiment on NCI-H23 lung is 42.8%; in the experiment on NCI-H226 lung, 51.8%; in the experiment on NCI-H322M lung it was 47.1%; in the experiment on HOP-62 NSCLC it was 59.3%; in the experiment with NCI-H460 lung, 46.2%; in the experiment with HOP-92 NSCLC, 64.4%. Besides, the growth in the experiment with NCI-H522 lung is 19.2%; with A549/ATCC NSCLC, 42.7%; in the experiment on 786-0 renal it was 53.3%; in the experiment on COLO 205 colon, 27.6%; in the experiment with DU-145 prostate, 30.7%; in the experiment on K-562 leukemia it was 24.3%. The growth is 23.1% in the experiment with MALME-3M melanoma; 43.6% in the experiment on MDA-MB-231 breast; 30.9% in the experiment with RXF 393 renal; 47% in the experiment with SF-268 CNS; 10.8% with SF-295 CNS; 36.9% with SF-539 CNS. Moreover, the growth in the experiment on UACC-257 melanoma is 33.1%; in the experiment on M14 melanoma, 11.6%.
